Measurements reported in PubChem BioAssay (NCI).
The panel holds about 83,000 compounds, 20% with a hit somewhere; the sample as a whole holds those more often.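 Each cell line was grown in a 96-well plate and treated with one concentration of compound for 48 hours. Values below 10 were considered active.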 The source made the active and inactive calls.

Experiments:
Assay in all cases: NCI-60 one-dose screen, 48 h (100 = growth as untreated, 0 = no growth, -100 = all killed)
Settings in all cases: 10 µM unless noted
HCT-15 colon = test system: HCT-15 colon
HT29 colon = test system: HT29 colon
SNB-75 CNS = test system: SNB-75 CNS
SNB-19 CNS = test system: SNB-19 CNS
U251 CNS = test system: U251 CNS
PC-3 prostate = test system: PC-3 prostate
SK-MEL-5 melanoma = test system: SK-MEL-5 melanoma
UACC-62 melanoma = test system: UACC-62 melanoma
LOX IMVI melanoma = test system: LOX IMVI melanoma
SK-MEL-28 melanoma = test system: SK-MEL-28 melanoma
SK-MEL-2 melanoma = test system: SK-MEL-2 melanoma
EKVX NSCLC = test system: EKVX NSCLC
SN12C renal = test system: SN12C renal
UO-31 renal = test system: UO-31 renal
TK-10 renal = test system: TK-10 renal
ACHN renal = test system: ACHN renal
CAKI-1 renal = test system: CAKI-1 renal
A498 renal = test system: A498 renal
CCRF-CEM leukemia = test system: CCRF-CEM leukemia
MOLT-4 leukemia = test system: MOLT-4 leukemia

Measured: growth

CN(C)c1ccc([C@@H](C(=O)Nc2cccc([N+](=O)[O-])c2)N(C(=O)c2cc3ccccc3[nH]2)c2cccc([N+](=O)[O-])c2)cc1
inactive: HCT-15 colon 103% | HT29 colon 101% | SNB-75 CNS 78.2% | SNB-19 CNS 97.8% | U251 CNS 88.8% | PC-3 prostate 82.7% | SK-MEL-5 melanoma 97.7% | UACC-62 melanoma 86.7% | LOX IMVI melanoma 88% | SK-MEL-28 melanoma 112% | SK-MEL-2 melanoma 113% | EKVX NSCLC 90.7% | SN12C renal 97.8% | UO-31 renal 67.6% | TK-10 renal 117% | ACHN renal 93.3% | CAKI-1 renal 92.5% | A498 renal 70.5% | CCRF-CEM leukemia 96.1% | MOLT-4 leukemia 92%

O=C(/C=C/C12c3ccccc3C(c3ccccc31)C1C(=O)NC(=O)C12)c1ccco1 (stereo not given)
active: SNB-75 CNS -2.52% | SK-MEL-2 melanoma 7.24% | CCRF-CEM leukemia -5.48% | MOLT-4 leukemia 6.25%
inactive: HCT-15 colon 21.7% | HT29 colon 13.1% | SNB-19 CNS 30.9% | U251 CNS 15.9% | PC-3 prostate 31.9% | SK-MEL-5 melanoma 46% | UACC-62 melanoma 30.8% | LOX IMVI melanoma 16.1% | SK-MEL-28 melanoma 44.3% | EKVX NSCLC 55.6% | SN12C renal 22.6% | UO-31 renal 42% | TK-10 renal 33.6% | ACHN renal 45.6% | CAKI-1 renal 48.1% | A498 renal 61.7%

O=S(O)c1cc(Cl)cc(Cl)c1OCc1ccccc1
inactive: HCT-15 colon 112% | HT29 colon 104% | SNB-75 CNS 98.7% | SNB-19 CNS 102% | U251 CNS 93.7% | PC-3 prostate 84.5% | SK-MEL-5 melanoma 96.3% | UACC-62 melanoma 107% | LOX IMVI melanoma 108% | SK-MEL-28 melanoma 105% | SK-MEL-2 melanoma 105% | EKVX NSCLC 99.1% | SN12C renal 98.4% | UO-31 renal 90.3% | TK-10 renal 101% | ACHN renal 110% | CAKI-1 renal 99% | A498 renal 80% | CCRF-CEM leukemia 102% | MOLT-4 leukemia 101%

Cc1ccc(S(=O)(=O)OC[C@]23CCC(C)(C)C[C@H]2C2=CC[C@@H]4[C@@]5(C)CCCNC(C)(C)[C@@H]5CC[C@@]4(C)[C@]2(C)CC3)cc1
active: HCT-15 colon -50.9% | HT29 colon -59.3% | U251 CNS -81.1% | LOX IMVI melanoma -87.7%
inactive: SNB-75 CNS 86.4% | SNB-19 CNS 85.7% | PC-3 prostate 53.9% | SK-MEL-5 melanoma 91.5% | UACC-62 melanoma 89.7% | SK-MEL-28 melanoma 99.8% | SK-MEL-2 melanoma 102% | EKVX NSCLC 83% | SN12C renal 46.4% | UO-31 renal 60.2% | TK-10 renal 73% | ACHN renal 48.6% | CAKI-1 renal 41.9% | A498 renal 95.4% | CCRF-CEM leukemia 34.5% | MOLT-4 leukemia 12.9%

CSc1nc2ccc(C)cc2cc1/C=C1/C=C(c2ccccc2)NC1=O
active: TK-10 renal -6.59% | ACHN renal -52.8% | CAKI-1 renal 5.73%
inactive: HCT-15 colon 57.4% | HT29 colon 57.6% | SNB-75 CNS 26.4% | SNB-19 CNS 67.3% | U251 CNS 16.3% | PC-3 prostate 68.4% | SK-MEL-5 melanoma 80.4% | UACC-62 melanoma 71.9% | LOX IMVI melanoma 45.3% | SK-MEL-28 melanoma 79.1% | SK-MEL-2 melanoma 89.5% | EKVX NSCLC 61.4% | SN12C renal 32.6% | UO-31 renal 12.8% | A498 renal 41.7% | CCRF-CEM leukemia 48.3% | MOLT-4 leukemia 44.1%

COc1ccccc1S(=O)(=O)Nc1ccc2c3c(cc(CCC(=O)NCCCCNc4cccc5c4C(=O)N(C4CCC(=O)NC4=O)C5=O)cc13)C(=O)N2C (stereo not given)
inactive: HCT-15 colon 68.4% | HT29 colon 48.4% | U251 CNS 61.4% | UACC-62 melanoma 43.9% | LOX IMVI melanoma 21.4% | SK-MEL-28 melanoma 13.3% | SK-MEL-2 melanoma 11% | EKVX NSCLC 71% | UO-31 renal 55.2% | TK-10 renal 58% | ACHN renal 92.4% | CAKI-1 renal 37.5% | A498 renal 15.6%
active: SNB-75 CNS -26.1% | SNB-19 CNS 7.56% | PC-3 prostate 3.96% | SK-MEL-5 melanoma -33% | SN12C renal 7.95% | CCRF-CEM leukemia -0.604% | MOLT-4 leukemia 0.837%

O=C(/C=C/c1ccccc1)c1cccc2ccccc12
active: HT29 colon 3.24% | SK-MEL-2 melanoma 5.16% | CCRF-CEM leukemia 3.83% | MOLT-4 leukemia 6.46%
inactive: HCT-15 colon 26.5% | SNB-75 CNS 17.4% | SNB-19 CNS 56.7% | U251 CNS 29.6% | PC-3 prostate 45.2% | SK-MEL-5 melanoma 59.2% | UACC-62 melanoma 36.1% | LOX IMVI melanoma 57.8% | SK-MEL-28 melanoma 68.3% | EKVX NSCLC 65.1% | SN12C renal 46.3% | UO-31 renal 46.9% | TK-10 renal 22.5% | ACHN renal 43.1% | CAKI-1 renal 40.7% | A498 renal 50.1%

Nc1nc(N(Cc2ccccc2)c2ccccc2)c2cn[nH]c2n1
inactive: HCT-15 colon 49.8% | HT29 colon 32.3% | SNB-75 CNS 56.8% | SNB-19 CNS 68.1% | U251 CNS 42.6% | PC-3 prostate 74.8% | SK-MEL-5 melanoma 44.6% | UACC-62 melanoma 45.7% | LOX IMVI melanoma 53% | SK-MEL-28 melanoma 63.4% | SK-MEL-2 melanoma 111% | EKVX NSCLC 75.3% | SN12C renal 85.8% | UO-31 renal 75% | TK-10 renal 92.2% | ACHN renal 71.2% | CAKI-1 renal 31.9% | A498 renal 69.9% | CCRF-CEM leukemia 92.6% | MOLT-4 leukemia 62.2%

CS(=O)(=O)Nc1cc(-c2ccc3ncnc(Nc4ccc(OCc5ccccn5)c(Cl)c4)c3c2)cnc1Cl
inactive: HCT-15 colon 25.1% | SNB-19 CNS 24% | PC-3 prostate 13.4% | SN12C renal 20% | ACHN renal 23.7% | CAKI-1 renal 29.2%
active: HT29 colon -5.91% | SNB-75 CNS -10.8% | U251 CNS -27.1% | SK-MEL-5 melanoma -80.8% | UACC-62 melanoma 4.79% | LOX IMVI melanoma -19.6% | SK-MEL-28 melanoma 8.34% | SK-MEL-2 melanoma -65% | EKVX NSCLC 3.3% | UO-31 renal 0.194% | TK-10 renal -19.8% | A498 renal -61% | CCRF-CEM leukemia -2.25% | MOLT-4 leukemia -29.5%

COC(=O)[C@@]1(C)CC[C@]2(C)CC[C@]3(C)C4=CC=C5C(=CC(=O)C(O)=C5C)[C@]4(C)[C@@H](O)C[C@@]3(C)[C@@H]2C1
inactive: HT29 colon 31.1% | SNB-75 CNS 70.5% | SNB-19 CNS 22.9% | PC-3 prostate 29.1% | SK-MEL-5 melanoma 60.7% | UACC-62 melanoma 29.6% | SK-MEL-2 melanoma 43.5% | EKVX NSCLC 51% | TK-10 renal 18.4% | A498 renal 101%
active: HCT-15 colon 1.43% | U251 CNS -10.1% | LOX IMVI melanoma -56.3% | SK-MEL-28 melanoma -17.8% | SN12C renal 9.92% | UO-31 renal -56.6% | ACHN renal -49.9% | CAKI-1 renal 9.58% | CCRF-CEM leukemia -2.39% | MOLT-4 leukemia -20%

O=C(NCCN1CCOCC1)OCc1ccc2c(Cl)cc(Cl)c(O)c2n1
inactive: HCT-15 colon 19.5% | HT29 colon 108% | SNB-75 CNS 71.2% | SNB-19 CNS 59% | U251 CNS 44.6% | PC-3 prostate 60% | SK-MEL-5 melanoma 53.8% | UACC-62 melanoma 59.7% | LOX IMVI melanoma 51% | SK-MEL-28 melanoma 71.6% | SK-MEL-2 melanoma 78.1% | EKVX NSCLC 89.6% | SN12C renal 64.4% | UO-31 renal 25.5% | TK-10 renal 96.4% | ACHN renal 37.3% | CAKI-1 renal 47.1% | A498 renal 106% | CCRF-CEM leukemia 48.3% | MOLT-4 leukemia 57.9%

CCCCCc1ccc(S(=O)(=O)Nc2cc(-c3csc(NC(C)=O)n3)ccc2N2CCN(C)CC2)cc1
active: HCT-15 colon 4% | HT29 colon 5.9% | UACC-62 melanoma -56.2% | LOX IMVI melanoma -95.4% | SK-MEL-28 melanoma -80.2%
inactive: SNB-75 CNS 37.3% | SNB-19 CNS 74.6% | U251 CNS 12.2% | PC-3 prostate 41.2% | SK-MEL-5 melanoma 30.2% | SK-MEL-2 melanoma 81.3% | EKVX NSCLC 78.2% | SN12C renal 61.4% | UO-31 renal 49.4% | TK-10 renal 99.3% | ACHN renal 54.6% | CAKI-1 renal 64.1% | A498 renal 66.2% | CCRF-CEM leukemia 29.8% | MOLT-4 leukemia 12.4%

Cc1ccc(NC(=O)c2sc3nc(C)c(C(O)c4ccccc4)cc3c2N)cc1 (stereo not given)
active: HCT-15 colon 9.64% | HT29 colon 9.15% | A498 renal -8.03% | CCRF-CEM leukemia 7.67%
inactive: SNB-75 CNS 22.5% | SNB-19 CNS 24.5% | U251 CNS 13.9% | PC-3 prostate 19.6% | SK-MEL-5 melanoma 12.7% | UACC-62 melanoma 28.8% | LOX IMVI melanoma 23.5% | SK-MEL-28 melanoma 57.6% | SK-MEL-2 melanoma 42.5% | EKVX NSCLC 48% | SN12C renal 18.9% | UO-31 renal 41.6% | TK-10 renal 53% | ACHN renal 32.8% | CAKI-1 renal 33.8% | MOLT-4 leukemia 18.1%

COCCn1cc(-c2csc(-c3c[nH]c4ccccc34)n2)c2cccnc21
inactive: HCT-15 colon 25.8% | HT29 colon 11.6% | SNB-75 CNS 20.5% | SNB-19 CNS 65.5% | U251 CNS 35.5% | PC-3 prostate 29.6% | UACC-62 melanoma 54.8% | LOX IMVI melanoma 34.1% | SK-MEL-28 melanoma 64.4% | SK-MEL-2 melanoma 18.3% | EKVX NSCLC 31.8% | SN12C renal 64.3% | UO-31 renal 44% | TK-10 renal 34.9% | ACHN renal 49.6% | CAKI-1 renal 56.2% | A498 renal 17.7% | CCRF-CEM leukemia 36.7% | MOLT-4 leukemia 25.7%
active: SK-MEL-5 melanoma 8.9%

CNC(=O)c1cc(Oc2ccc3c(c2)sc2nc(-c4cc(C(F)(F)F)cc(C(F)(F)F)c4)cn23)ccn1
inactive: HCT-15 colon 70.9% | HT29 colon 38.7% | SNB-75 CNS 23.3% | SNB-19 CNS 62.8% | U251 CNS 38.6% | PC-3 prostate 45.4% | SK-MEL-5 melanoma 33% | UACC-62 melanoma 53.3% | LOX IMVI melanoma 50.1% | SK-MEL-28 melanoma 79.3% | SK-MEL-2 melanoma 56.8% | EKVX NSCLC 45.1% | SN12C renal 60.2% | UO-31 renal 61.7% | TK-10 renal 36% | ACHN renal 50.3% | CAKI-1 renal 51.1% | A498 renal 42.5% | CCRF-CEM leukemia 64.1% | MOLT-4 leukemia 45.3%
